In PubChem BioAssay (NCI):
The panel holds about 79,000 compounds, 15% with a hit somewhere; the sample as a whole holds those more often. Activity calls are given as the source filed them. Rule as the data show it: active = growth inhibition above about 70%; inactive = the rest.

Assays:
[1] = NCI Yeast Anticancer Drug Screen. Data for the wt1 strain (AID 149);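 also: 0% = growth of vehicle-treated wt1 cultures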; details: S. cerevisiae wt1 strain (SPY 50644) growth inhibition, hits give high values
How it was run: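 wt1 yeast, compound-treated; % growth inhibition vs vehicle control.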

[2] = NCI Yeast Anticancer Drug Screen. Data for the rad50EPP+ strain (AID 151);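 also: 0% = growth of vehicle-treated control cultures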; details: S. cerevisiae rad50 mutant strain, hits give high values
How it was run: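 Compounds were applied to the rad50EPP+ yeast strain, which bears a defined DNA repair alteration, and growth inhibition was determined relative to vehicle-treated cultures.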

[3] = NCI Yeast Anticancer Drug Screen. Data for the mgt1 strain (AID 153); details: S. cerevisiae mgt1 mutant growth inhibition, hits give high values
How it was run: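 Strain: mgt1 yeast, one of a set carrying defined DNA damage repair or cell cycle control alterations. Compound-treated growth compared with vehicle.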

[4] = NCI Yeast Anticancer Drug Screen. Data for the rad50 strain (AID 155);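 also: 0% = growth of vehicle-only cultures of the same strain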; details: S. cerevisiae rad50 strain growth inhibition, hits give high values
How it was run: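 Genetically altered yeast (DNA repair pathway); compound treatment; growth inhibition vs vehicle ctrl.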

[5] = NCI Yeast Anticancer Drug Screen. Data for the mec2-1 strain (AID 157); details: S. cerevisiae mec2-1 strain, hits give high values
How it was run: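 Strain: mec2-1 (DNA repair/cell cycle alteration). Compound exposure, then growth measured; inhibition expressed relative to vehicle.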

[6] = NCI Yeast Anticancer Drug Screen. Data for the rad14 strain (AID 159);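 also: 0% = growth of vehicle-treated control cultures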; details: S. cerevisiae rad14 strain growth inhibition, hits give high values
How it was run: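 Test compounds were applied to a repair-deficient yeast strain. Its growth was then compared with that of cultures given vehicle alone, and inhibition was expressed relative to those controls.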

[7] = NCI Yeast Anticancer Drug Screen. Data for the sgs1 mgt1 strain (AID 161);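 also: 0% = growth of cultures given vehicle only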; details: S. cerevisiae sgs1 mgt1 strain, hits give high values
How it was run: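 Genetically altered yeast, compound exposure, growth inhibition relative to vehicle.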

[8] = NCI Yeast Anticancer Drug Screen. Data for the CLN2oe strain (AID 163);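 also: 0% = growth of vehicle-only control cultures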; details: S. cerevisiae CLN2oe strain, hits give high values
How it was run: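 Growth of a genetically modified yeast strain is measured after compound exposure and compared with cultures given vehicle alone.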

[9] = NCI Yeast Anticancer Drug Screen. Data for the cln2 rad14 strain (AID 165);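 also: 0% = growth equal to vehicle treated cultures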; details: S. cerevisiae cln2 rad14 strain, hits give high values
How it was run: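 Compounds are applied to the cln2 rad14 yeast strain, and growth is then compared with that of vehicle-treated cultures to give inhibition.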

[10] = NCI Yeast Anticancer Drug Screen. Data for the bub3 strain (AID 167); details: S. cerevisiae bub3 mutant strain, hits give high values
How it was run: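 Yeast carrying a defined mutation is treated with each compound, and growth is compared with that of vehicle-exposed cells to give inhibition.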

[11] = NCI Yeast Anticancer Drug Screen. Data for the wt2 strain (AID 169);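 also: 0% = growth of vehicle-treated yeast cultures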; details: S. cerevisiae wt2 strain growth inhibition, hits give high values
How it was run: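 This strain belongs to a panel of yeast strains with defined genetic alterations in DNA damage repair or cell cycle control. Compounds are applied, and growth inhibition is measured against vehicle-treated cultures.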

[12] = NCI Yeast Anticancer Drug Screen. Data for the sgs1 strain (AID 173);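 also: 0% = growth of vehicle-only control cultures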; details: S. cerevisiae sgs1 mutant, hits give high values
How it was run: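 Growth of a yeast strain bearing a defined genetic alteration is measured after compound treatment. Inhibition is expressed relative to vehicle-only controls.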

[13] = NCI Yeast Anticancer Drug Screen. Data for the mlh1 rad18 strain (AID 175); details: S. cerevisiae mlh1 rad18 strain growth inhibition, hits give high values
How it was run: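 Read-out is yeast growth inhibition, calculated against vehicle-only controls. The compound was applied to a strain engineered with DNA damage repair alterations.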

[14] = NCI Yeast Anticancer Drug Screen. Data for the rad18 strain (AID 177); details: S. cerevisiae rad18 mutant growth inhibition, hits give high values
How it was run: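 Growth of the mutant yeast strain after compound exposure, normalised to vehicle-only cultures.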

[15] = at 5.0 µM (retest, dose inferred, filed as 0.5)
[16] = at 50.0 µM (retest, dose inferred, filed as 5.0)

Measured: growth inhibition

Cc1ccccc1C1=C(CC(=O)O)c2ccccc2CC1C (stereo not drawn)
inactive: [1]; at 1.2 µM 4% | [1]; at 3.7 µM 8% | [1]; at 11.0 µM 29% | [2]; at 1.2 µM -1% | [2]; at 3.7 µM 2% | [2]; at 11.0 µM 6% | [2]; at 33.0 µM 10% | [2]; at 100.0 µM 49% | [3]; at 1.2 µM 9% | [3]; at 3.7 µM 11% | [3]; at 11.0 µM 22% | [4]; at 1.2 µM 6% | [4]; at 3.7 µM 10% | [4]; [15] 6% | [4]; at 11.0 µM 45% | [4]; [16] 10% | [5]; at 1.2 µM 9% | [5]; at 3.7 µM 20% | [5]; [15] 10% | [5]; at 11.0 µM 49% | [5]; [16] 6% | [6]; at 1.2 µM 6% | [6]; at 3.7 µM 11% | [6]; at 11.0 µM 29% | [7]; [15] 2% | [7]; [16] 20% | [8]; at 1.2 µM 10% | [8]; at 3.7 µM 15% | [8]; at 11.0 µM 57% | [9]; [15] -13% | [9]; [16] 28% | [10]; at 1.2 µM 11% | [10]; at 3.7 µM 9% | [10]; [15] -4% | [10]; at 11.0 µM 26% | [10]; [16] 1% | [11]; at 1.2 µM 5% | [11]; at 3.7 µM 7% | [11]; at 11.0 µM 37% | [12]; at 1.2 µM 5% | [12]; at 3.7 µM 10% | [12]; at 11.0 µM 40% | [13]; [15] 14% | [13]; [16] 50% | [14]; at 1.2 µM 4% | [14]; at 3.7 µM 10% | [14]; at 11.0 µM 38%
active: [1]; at 33.0 µM 96% | [1]; at 100.0 µM 96% | [3]; at 33.0 µM 95% | [3]; at 100.0 µM 99% | [4]; at 33.0 µM 97% | [4]; at 50.0 µM 98.9% | [4]; at 100.0 µM 99% | [5]; at 33.0 µM 95% | [5]; at 50.0 µM 99.7% | [5]; at 100.0 µM 99% | [6]; at 33.0 µM 98% | [6]; at 100.0 µM 99% | [7]; at 50.0 µM 99.6% | [8]; at 33.0 µM 97% | [8]; at 100.0 µM 98% | [9]; at 50.0 µM 99.4% | [10]; at 33.0 µM 93% | [10]; at 50.0 µM 99% | [10]; at 100.0 µM 99% | [11]; at 33.0 µM 97% | [11]; at 100.0 µM 98% | [12]; at 33.0 µM 98% | [12]; at 100.0 µM 99% | [13]; at 50.0 µM 99.5% | [14]; at 33.0 µM 96% | [14]; at 100.0 µM 99%
